Screening results: PubChem, National Center for Advancing Translational Sciences (NCATS)
IL1B secr inh: inflammasome signaling inhibition, IL-1 beta readout | AID 743279 | THP-1 LPS/ATP IL-1B secretion, AlphaLISA, 16 h; active compounds read low | activity change, % at 57.5 µM | 4.7% of 360,000 active; in the data active means activity change below about -50%; inconclusive means mostly about -30% to -49%
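Secreted IL-1B measured by AlphaLISA bead assay after 16 h compound exposure of THP-1 cells; compounds (final up to 57.5 uM) added 1 h before LPS (250 ng/mL) and ATP (1.25 mM) stimulation; lower signal means less secretion.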
TDP1 inh: blocks human tyrosyl-DNA phosphodiesterase 1 | recombinant TDP1, AlphaScreen DNA substrate cleavage | Q9NUW8 | 0.28% of 350,000 active | Potency, µM (highest dose often 130 µM), actives largely listed as inhibitors | AID 485290; further: nearly all actives have a fitted effect of over 40% in size
Target sequence (Q9NUW8 whole entry, looked up): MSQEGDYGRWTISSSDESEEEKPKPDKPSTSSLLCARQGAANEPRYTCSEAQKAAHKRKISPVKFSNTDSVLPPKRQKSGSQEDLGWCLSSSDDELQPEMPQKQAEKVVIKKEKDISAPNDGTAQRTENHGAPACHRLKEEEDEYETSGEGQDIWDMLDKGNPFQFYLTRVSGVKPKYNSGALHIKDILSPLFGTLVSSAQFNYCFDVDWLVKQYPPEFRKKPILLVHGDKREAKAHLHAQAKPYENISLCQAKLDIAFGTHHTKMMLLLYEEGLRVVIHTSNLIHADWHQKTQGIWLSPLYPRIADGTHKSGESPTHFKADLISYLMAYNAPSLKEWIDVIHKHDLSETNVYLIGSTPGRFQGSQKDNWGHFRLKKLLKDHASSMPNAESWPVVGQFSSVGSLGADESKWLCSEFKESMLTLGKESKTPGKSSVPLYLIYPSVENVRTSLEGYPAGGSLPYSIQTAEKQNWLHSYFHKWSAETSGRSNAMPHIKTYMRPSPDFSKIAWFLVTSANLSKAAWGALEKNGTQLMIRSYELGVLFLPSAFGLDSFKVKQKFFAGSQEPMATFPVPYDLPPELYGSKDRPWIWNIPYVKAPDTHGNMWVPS
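AlphaScreen read-out: signal falls as enzyme removes the 3' tyrosine-FITC from a 5'-biotinylated DNA oligo (15 nM, 5 min, RT). Enzyme was E. coli-made recombinant Tdp1 at 1 nM, exposed to compound for 15 min beforehand; beads 10 ug/ml, 10 min.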
HepG2 tox: HepG2 cytotoxicity, counter-screen for TGF-b inhibitors | Potency, µM (titrated, usually from 46.1 µM), actives largely listed as cytotoxic | HepG2 CAGA-GFP viability, ATP luminescence, 18 h | 0.76% of 410,000 active | AID 588856
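CellTiter-Glo luminescence gave cytotoxicity after 18 hours at 37 degrees C. The cells were HepG2 CAGA-GFP in 1% FBS DMEM, stimulated with 500 pg/mL TGF-beta after compound addition. %Activity was normalised to no-cell wells (complete cell-killing) and DMSO (no toxicity), and curves were fitted and classified.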
DT40 TDP1 CPT: growth inhibition of DT40 Tdp1-/-;hTDP1 cells with camptothecin (screen for TDP1 inhibitors). 12% of 420,000 active. Potency, µM (titrated, usually from 46.2 µM), most hits filed as inhibitors. chicken DT40 Tdp1-/-;hTDP1 cells + 20 nM CPT, ATP luminescence, 48 h; further: nearly all actives have a fitted effect of over 55% in size
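Chicken DT40 Tdp1-/- cells complemented with human TDP1, 400 cells/well, exposed to compounds plus 20 nM camptothecin for at least 48 h at 37 C; viability read as ATP content by CellTiter-Glo luminescence.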
TGFb inhibitor: blocks TGF-b signaling. HepG2 CAGA-GFP TGF-b/SMAD3 reporter, GFP fluorescence, 18 h; TGF-beta stimulated, 500 pg/mL final. Potency, µM (series often up to 46.1 µM), usual class: inhibitors. 1.2% of 410,000 active; further: nearly all actives have a fitted effect of over 65% in size
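Per well, imaged GFP fluorescence of HEPG2 CAGA-GFP cells gives the signal; cells get compound, then TGF-beta (500 pg/mL final), 18 h at 37 degrees C; %Activity versus -TGF-beta and +DMSO controls.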
DT40 TDP1 no CPT: qHTS for Inhibitors of human tyrosyl-DNA phosphodiesterase 1 (TDP1): qHTS in cells in absence of CPT; DT40 Tdp1-/- hTDP1 cells, no CPT, ATP luminescence, 48 h; Potency, µM (series often up to 46.2 µM), most hits filed as inhibitors; 15% of 420,000 active; AID 686978, 2013; further: nearly all actives have a fitted effect of over 55% in size
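Cells were dispensed at 400 per well, compounds added by pin tool, plates incubated ≥48 hr at 37 °C, then CellTiter-Glo added for 30 min at room temperature before luminescence reading. Line: DT40 Tdp1-/- complemented with hTDP1; camptothecin omitted.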
Large screens that a line does not name were inactive. Hits are enriched below; roughly 19% of the tested compounds scored in any of these assays. Unless noted, the call rests on the fitted dose curve; in most records, active means well fitted curve in the direction sought with a large enough effect; inconclusive means small, poorly fitted or top-dose-only effect, or another doubt; inactive means no such curve, though single readings can be large; an effect the other way counts as inactive or inconclusive.

O=C(CNC(=O)c1ccccc1)Sc1ccccc1	DT40 TDP1 CPT inconclusive, DT40 TDP1 no CPT 18µM (no result: TDP1 inh)
S=C(Nc1ccc(Cl)c(Cl)c1)NC1CCCCC1	IL1B secr inh -95, DT40 TDP1 CPT inconclusive, TGFb inhibitor inconclusive, DT40 TDP1 no CPT 18µM
Nc1ncnc2c1ncn2[C@@H]1O[C@H](COS(=O)(=O)O)[C@@H](O)[C@H]1O	DT40 TDP1 CPT inconclusive, DT40 TDP1 no CPT 18µM
O=C(Nc1ccc(Oc2ccccc2)nc1)C1CCN(Cc2cccc(F)c2)CC1	DT40 TDP1 no CPT inconclusive
COc1ccccc1N1CCN(c2ncc3c(n2)CCN(Cc2ccccc2F)C3)CC1	none (no result: IL1B secr inh)
COc1ccc(N(C(=O)c2ccccc2C)S(=O)(=O)c2ccc(Cl)cc2)cc1	DT40 TDP1 CPT inconclusive, DT40 TDP1 no CPT inconclusive (no result: IL1B secr inh)
CN1C(=O)c2cccc(NCCCN3C(=O)c4ccccc4C3=O)c2C1=O	DT40 TDP1 CPT inconclusive
Cc1ccc(-c2nc3ccc(Cl)cn3c2Cc2ccccc2C(F)(F)F)cc1	TGFb inhibitor inconclusive, DT40 TDP1 no CPT inconclusive (no result: TDP1 inh)
NC(=O)C1CC(=O)N(c2ccc(OCC(=O)N3CCCC3)cc2)C1 (centres undefined)	TGFb inhibitor inconclusive (no result: TDP1 inh)
Cc1noc(-c2ccccc2OCC(=O)Nc2ccccc2[N+](=O)[O-])n1	DT40 TDP1 CPT inconclusive, TGFb inhibitor inconclusive, DT40 TDP1 no CPT inconclusive (no result: IL1B secr inh)
COc1cccc(-c2nn(-c3ccc(F)cc3)cc2C(=O)NCC2CCCO2)c1 (centres undefined)	DT40 TDP1 CPT 23µM, TGFb inhibitor inconclusive, DT40 TDP1 no CPT 23µM
CC[C@H](C)[C@H](NC(=O)[C@H](CC(C)C)NC(=O)[C@H](CO)NC(=O)[C@H](CCC(=O)O)NC(=O)[C@H](CC(C)C)NC(=O)[C@H](Cc1ccc(O)cc1)NC(=O)[C@H](CCCCN)NC(=O)[C@H](CCCCN)NC(=O)[C@H](C)NC(=O)[C@H](CO)NC(=O)[C@H](CC(C)C)NC(=O)[C@H](CCC(N)=O)NC(=O)CNC(=O)[C@H](CC(C)C)NC(=O)[C@H](CC(C)C)NC(=O)[C@H](CCCNC(=N)N)NC(=O)[C@H](CO)NC(=O)[C@H](Cc1ccccc1)NC(=O)[C@H](CC(=O)O)NC(=O)[C@H](CO)NC(=O)[C@@H](NC(=O)[C@H](Cc1ccccc1)NC(=O)[C@@H](NC(=O)CNC(=O)[C@H](CC(=O)O)NC(=O)[C@H](C)NC(=O)[C@@H](N)Cc1cnc[nH]1)C(C)C)[C@@H](C)O)C(N)=O	none (no result: IL1B secr inh, HepG2 tox, DT40 TDP1 CPT, TGFb inhibitor, DT40 TDP1 no CPT)
COc1c(C)cc(C(O)c2ncc(-c3ccccc3)[nH]2)cc1C (centres undefined)	IL1B secr inh -60.5, DT40 TDP1 CPT inconclusive, DT40 TDP1 no CPT inconclusive (no result: TDP1 inh)
CC1CN(S(=O)(=O)c2ccc(C(=O)N(CCCN(C)C)c3nc4cc5c(cc4s3)OCCO5)cc2)CC(C)O1 (centres undefined)	IL1B secr inh inconclusive (no result: TDP1 inh)
CC(=O)c1cc(Cl)ccc1OC(=O)c1ccco1	none
COc1cc2cc[n+]3cc4c(OC)c(OC)ccc4cc3c2cc1OC	DT40 TDP1 CPT 2.31µM, DT40 TDP1 no CPT 2.91µM (no result: IL1B secr inh, HepG2 tox, TGFb inhibitor)
CC(=O)Nc1ccccc1C(=O)N1CC2(C)CC1CC(C)(C)C2 (centres undefined)	none
O=C1C2C3c4ccccc4C(c4ccccc43)[C@@H]2c2nc3ccccc3n21 (some centres undefined)	DT40 TDP1 CPT 12µM, DT40 TDP1 no CPT 10µM
COc1ccccc1NS(=O)(=O)c1cc(NC(=O)CNC(=O)c2ccccc2)ccc1C	none
COC(=O)c1cc(OC)c(OC)cc1NC(=S)NC(=O)c1ccco1	DT40 TDP1 CPT 21µM, DT40 TDP1 no CPT 10µM
Cc1cn(C)c(CC(=O)N2CCN(c3cccc(C(F)(F)F)c3)CC2)c1C(=O)O	DT40 TDP1 CPT 13µM, DT40 TDP1 no CPT inconclusive (no result: IL1B secr inh)
N#C/C(=C\c1ccc(O)c(O)c1)C(=O)N1CCc2ccccc21	DT40 TDP1 CPT inconclusive, DT40 TDP1 no CPT 21µM (no result: TDP1 inh)
CC(C)n1cc(/C=N/Nc2ccc(C(=O)O)cc2)c2ccccc21	none (no result: TDP1 inh)
O=C(Cn1cc(S(=O)(=O)Cc2ccccc2Cl)c2ccccc21)Nc1cccc(C(F)(F)F)c1	HepG2 tox 15.8µM, DT40 TDP1 CPT inconclusive, TGFb inhibitor inconclusive, DT40 TDP1 no CPT inconclusive (no result: IL1B secr inh)
Cc1cn(C)c(CC(=O)N2CCN(c3ccc(F)cc3)CC2)c1C(=O)O	none (no result: IL1B secr inh)
N#C/C(=C\c1ccc(O)cc1)C(=O)NCc1cccc(Cl)c1	TGFb inhibitor inconclusive (no result: TDP1 inh)
CCCCn1nnnc1C(c1ccccc1)N1CCN(C(=O)c2ccco2)CC1 (centres undefined)	none (no result: TDP1 inh, HepG2 tox, TGFb inhibitor)
O=C(c1cccnc1)C1CCCN(Cc2ccc3c(c2)CN(C(=O)c2cccs2)CCO3)C1 (centres undefined)	DT40 TDP1 no CPT inconclusive (no result: IL1B secr inh, TDP1 inh, HepG2 tox, TGFb inhibitor)
